Out of some 350,000 compounds screened, about 2,100 (0.6%) were called active. The sample as a whole holds a higher share of actives than the screen did. Values without a mark were called inactive.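 Rule for the calls: active = inhibition of the ligand-induced calcium signal above about 50% at the single tested concentration (limit read from the data); inactive = the rest.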

A short description of the test: blockers of CRF-evoked CRF-R2/CRF-BP calcium response – cell-based, HEK293, calcium dye fluorescence, uHTS, primary screen (AID 588475). The settings on record: CRF-induced calcium fluorescence, at 11.8 µM, active compounds read high.
In general, inhibition refers to the change of the read-out against control, counted positive when it falls. In the case of `CCCc1cc(=O)n2[nH]c(C)c(-c3ccc(Cl)cc3)c2n1`, the inhibition was 13.7%.

With `Cc1ccccc1-n1c(SCC(=O)Nc2cccc3ccccc23)nc(O)cc1=O`, the inhibition is -4.41%.

Regarding `Nc1ncnc2c1ncn2[C@@H]1O[C@H](CNS(=O)(=O)c2ccc(-c3ccno3)s2)[C@@H](O)[C@H]1O`, the inhibition was 3.06%.

Turning to `Cc1ccc(C(=O)N/C(=C\c2cn(C)c3ccccc23)C(=O)N2CCN(C)CC2)cc1`, the inhibition was 1.64%.

In the case of `CCNC(=O)CC1C(=O)N(c2ccc(F)cc2)C(=O)N1CCc1sccc1C` (stereo not given), the inhibition is 3.16%.

With `CCCCN(CC)CCNC(=O)CCNC(=O)Cn1ccc2ccccc2c1=O`, the inhibition was -0.99%.

Consider `Cc1cc(C)cc(C(=O)NC(CC(N)=O)c2ccc(N3CCC(N4CCCCC4)CC3)c([N+](=O)[O-])c2)c1` (stereo not given), for which the inhibition is 14.9%.

Regarding `Cc1ccc(C(=O)Nc2ncccc2C)cc1S(=O)(=O)N1CCOCC1`, the inhibition was -0.48%.

`CCc1nc2ccccc2n(CCOCCOCCn2c(=O)c(CC)nc3ccccc32)c1=O`: the inhibition is -9.64%.

Consider `COc1ccccc1N(C)S(=O)(=O)c1ccc(Cl)c(C(=O)N2CCC(C(N)=O)CC2)c1`, for which the inhibition was 17.1%.

For `CN(C)CCCO/N=C(\c1ccccc1)c1ccncc1`, the inhibition was 1.7%.

With `Cc1ccccc1N1CCN(Cc2nc(Cc3ccccc3F)no2)CC1`, the inhibition was 10.3%.

Regarding `CC(C)NC(=O)CSc1ccccc1C(=O)NCc1ccc2c(c1)OCO2`, the inhibition is 17%.

In the case of `Cc1cc([N+](=O)[O-])c(NC2CCCCC2)c([N+](=O)[O-])c1`, the inhibition is -26.8%.

Regarding `CN(c1ccc(C(=O)NCCC2=CCCCC2)cc1)S(C)(=O)=O`, the inhibition was 3.31%.

On to `Cn1nc(N)c2ncc(C(Cl)(Cl)Cl)nc21`, for which the inhibition was 73.4% (active).

As to `COCC(C)n1c(SCc2ccc(C(=O)OC)o2)nc2ccccc2c1=O` (stereo not given), the inhibition is 51.9% (active).

Turning to `CC1(C)CC(=O)C(N=Nc2c(F)cccc2F)=C(O)C1`, the inhibition was 14.8%.

For `CC(C)=N/N=C1/NC(=O)C(Cc2ccccc2)S1` (stereo not given), the inhibition was 2.42%.

Turning to `CN(C(=O)CCNC(=O)Cn1ccc2ccccc2c1=O)c1ccc(Br)cc1`, the inhibition is 1.39%.

On to `Cc1ccccc1-c1cc(C(=O)NCc2cccs2)n(CC2CC(c3cccnc3)=NO2)n1` (stereo not given), for which the inhibition is 9.77%.

For `[O-][N+]12CCCCC1CCCC2CO` (stereo not given), the inhibition is 8.6%.

Regarding `COc1ccc(CCn2c(NN=C3CCCC3)nc3c2c(=O)[nH]c(=O)n3C)cc1`, the inhibition is -0.67%.

With `O=S(=O)(CCc1nc2ccccc2o1)c1ccc(Cl)cc1`, the inhibition was -6.01%.

As to `CCOC(=O)N1CCN(S(=O)(=O)c2cc3c(cc2C)NC(=O)CO3)CC1`, the inhibition was -1.54%.

Turning to `COC(=O)C(CC(=O)Nc1cc(C)ccc1C)Nc1ccccc1OC` (stereo not given), the inhibition was 70.2% (active).

For the molecule `COc1cc(OC)cc(C(=O)Nc2ncc3c(n2)CC(C)(C)CC3=O)c1`, the inhibition is 20%.

On to `Cc1cccc(N(C(=O)c2sc(C)nc2C)C(C(=O)NCC2CCCO2)c2ccccc2)c1` (stereo not given), for which the inhibition was 54.8% (active).

As to `Cc1c(NC(=O)c2coc(=O)c(Br)c2)c(=O)n(-c2ccccc2)n1C`, the inhibition is -18.5%.

`CCOC(=O)C(CC)/C(C)=N\NC(=O)c1cccc(C)c1` (stereo not given): the inhibition is 89% (active).

In the case of `Cn1nnc2cc(C(=O)NCCC3=CCCCC3)ccc21`, the inhibition was 69% (active).

For the molecule `CN(CCC(=O)Nc1cc(S(=O)(=O)N(C)C)ccc1Cl)CC(=O)Nc1ccc(F)cc1`, the inhibition is -7.88%.

With `CCN(C(=O)CSc1ncnc2c1cnn2-c1ccccc1)C1CCS(=O)(=O)C1` (stereo not given), the inhibition is 4.09%.

Turning to `CCCn1nc(Oc2nc(NC(C)C)nc(N(C)C)n2)ccc1=O`, the inhibition was 2.18%.

For `Cc1cc([N+](=O)[O-])ccc1NC1CCCC1`, the inhibition was 72% (active).

On to `Cc1nc2c(-c3ccccc3)c(C)[nH]n2c(=O)c1Cl`, for which the inhibition was 42.5%.

On to `CCOC(=O)c1nnn(-c2nonc2-n2cccc2)c1CN1CCC(C(=O)OCC)CC1`, for which the inhibition is 17.9%.

Turning to `Cc1cccc(N2CCN(C(C)C(=O)N3CCc4ccccc43)CC2)c1C` (stereo not given), the inhibition is -7.95%.

Take `Cc1c(Br)ccc(NC(=O)COc2ccccc2C(N)=O)c1C`: the inhibition was -2.05%.

As for `O=C(Nc1nnc(C2=COCCO2)o1)c1ccc([N+](=O)[O-])s1`, the inhibition is -4.65%.

In the case of `CSc1nnc(-c2ccc(C(F)(F)F)cn2)o1`, the inhibition was 4.97%.

As for `COc1ccccc1C(=O)Nc1ccc(C)c(S(=O)(=O)N2CCCCC2)c1`, the inhibition is -0.27%.

Regarding `O=C1c2ccccc2C2=Nc3ccccc3SC(c3ccccc3F)C12` (stereo not given), the inhibition is -94.9%.

As to `COc1ccc(S(=O)(=O)N2CCc3ccccc32)cc1C(=O)Nc1cc(S(C)(=O)=O)ccc1Cl`, the inhibition was 2.64%.

On to `O=[N+]([O-])c1ccc(C(S(=O)(=O)Cc2ccccc2)S(=O)(=O)Cc2ccccc2)cc1`, for which the inhibition is 5.72%.

Regarding `O=C(O)c1ccc(/C=N/NC(=S)NCc2ccccc2)cc1`, the inhibition was 3.62%.

With `O=C1/C(=C/c2ccc(F)cc2)SC(=S)N1CCCC(=O)N1CCCCC1CCO` (stereo not given), the inhibition is -17.3%.

With `CCN(CC(=O)Nc1cc(Cl)ccc1C)C(=O)CN1C(=O)NC2(CCCC2)C1=O`, the inhibition is -3.2%.

As for `O=C(CSCC(=O)Nc1cccc([N+](=O)[O-])c1)Nc1ccccc1`, the inhibition was 54% (active).

Take `Cc1ccc(CNC(=O)c2cc(-c3ccccc3C)n(CC3CC(c4cccc([N+](=O)[O-])c4)=NO3)n2)cc1` (stereo not given): the inhibition was 78.1% (active).

As to `CCOc1cc(/C=N/NC(=O)OC)ccc1OCCSc1ccc(Cl)cc1`, the inhibition was -13.1%.

Regarding `O=C(Cc1ccc(Br)cc1)NCCc1ccccc1`, the inhibition is -0.6%.

In the case of `CN(C)S(=O)(=O)c1ccc(C(=O)NCC(C)(C)N2CCOCC2)cc1`, the inhibition is 15.6%.

For the molecule `C=CCOc1ccc(/C=C2\SC(=S)N(CCC(=O)O)C2=O)cc1`, the inhibition was 53.9% (active).

As for `CN(C)c1ccc(C=C2C(=O)OC3(CCCC3)OC2=O)cc1`, the inhibition was 66.8% (active).

For the origin of these results see PubChem BioAssay AID588475 (Sanford-Burnham Center for Chemical Genomics, 2011).
